Reference: PubChem BioAssay AID1645854 (Buhrlage Lab, Dana-Farber Cancer Institute and Novartis …, 2021)
The whole screen tested about 47,000 compounds, of which about 140 (0.3%) were called active. No stated cut-off is given here; in the data, active means inhibition above about 30%; inactive means the rest. The entries come from a sample that favours actives as a whole.

The compounds below were run against Ubiquitin carboxyl-terminal hydrolase 7 (Homo sapiens) (UniProt Q93009) (assay: inhibitors of human USP7 deubiquitinase (AID 1645854)). Details: purified USP7, Ub-rhodamine cleavage fluorescence; at 20 µM; stronger effect = higher value.
Chain of Ubiquitin carboxyl-terminal hydrolase 7 (Homo sapiens) (Q93009 whole entry, looked up): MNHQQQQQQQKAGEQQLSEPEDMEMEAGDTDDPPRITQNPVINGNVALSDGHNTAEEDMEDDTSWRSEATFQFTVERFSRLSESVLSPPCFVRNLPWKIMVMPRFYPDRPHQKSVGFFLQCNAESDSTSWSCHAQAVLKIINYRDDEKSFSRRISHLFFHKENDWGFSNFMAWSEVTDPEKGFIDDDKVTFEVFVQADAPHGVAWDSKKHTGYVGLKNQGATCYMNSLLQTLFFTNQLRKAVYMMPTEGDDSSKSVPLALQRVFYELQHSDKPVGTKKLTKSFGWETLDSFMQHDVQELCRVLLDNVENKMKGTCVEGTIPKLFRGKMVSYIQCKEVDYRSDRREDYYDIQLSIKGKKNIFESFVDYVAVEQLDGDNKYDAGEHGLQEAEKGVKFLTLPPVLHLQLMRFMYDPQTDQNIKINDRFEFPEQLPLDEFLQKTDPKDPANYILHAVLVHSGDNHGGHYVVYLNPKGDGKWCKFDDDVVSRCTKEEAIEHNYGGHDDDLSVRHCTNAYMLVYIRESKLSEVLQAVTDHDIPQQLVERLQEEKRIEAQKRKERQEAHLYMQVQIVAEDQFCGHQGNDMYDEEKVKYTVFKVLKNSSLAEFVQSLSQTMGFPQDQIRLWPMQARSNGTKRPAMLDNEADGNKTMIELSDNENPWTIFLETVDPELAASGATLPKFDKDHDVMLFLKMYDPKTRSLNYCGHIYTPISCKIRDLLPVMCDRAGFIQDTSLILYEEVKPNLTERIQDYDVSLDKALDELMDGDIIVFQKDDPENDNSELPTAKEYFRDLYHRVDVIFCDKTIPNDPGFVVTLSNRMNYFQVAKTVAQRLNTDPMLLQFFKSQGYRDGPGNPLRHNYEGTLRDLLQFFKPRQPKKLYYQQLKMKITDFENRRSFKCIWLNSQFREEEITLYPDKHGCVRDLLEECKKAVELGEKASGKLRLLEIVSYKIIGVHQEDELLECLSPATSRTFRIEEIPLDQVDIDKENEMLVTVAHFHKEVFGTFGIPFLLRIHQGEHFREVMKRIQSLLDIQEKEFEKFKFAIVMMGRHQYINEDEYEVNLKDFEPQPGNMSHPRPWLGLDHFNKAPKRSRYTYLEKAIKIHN

inhibition, inactive:
Cc1ccc(S(=O)(=O)N2CCN(C(=O)CN3CCc4ccccc43)CC2)cc1 -5.22%
Cc1cccc(N2CCN(C(=O)c3nc4cccnc4n(C)c3=O)CC2)c1C -13.2%
O=C(CSc1ncnc2c1sc1cccc(F)c12)N1CCCCCC1 -136%
COc1cc(C(=O)Nc2ccc(-c3nc4cnccc4o3)cc2)cc(OC)c1OC 5%
CN(Cc1ccccn1)C(=O)c1cc(-c2ccn(C)n2)n2ccccc12 -10.8%
COc1cc2c(c(OC)c1OC)-c1ccc(N3CCN(Cc4ccccc4)CC3)c(=O)cc1[C@@H](NC(C)=O)CC2 -1.92%
Cn1c(CNC(=O)c2ccc(=O)[nH]c2)nc2ccccc21 3.71%
Cn1ccc(-c2cc(C(=O)NCCc3ccccn3)c3ccccn23)n1 0.582%
Cn1cc(C2=CCN(S(=O)(=O)c3cccc4cccnc34)CC2)c2cccnc21 -2.34%
Cc1cccc(C(C)C)c1NC(=O)c1ccc(OCc2ccccc2)cc1 0.214%
O=C(C1CCNCC1)N1CCN(c2ccccc2F)CC1 1.05%
COc1cccc(N2CCN(C(=O)Nc3ccc4c(c3)NC(=O)CO4)CC2)c1 3.68%
Cc1cc(C(=O)N2CCCC2c2ccccc2C)on1 (stereo not drawn) 0.669%
Cc1csc(C2(NC(=O)Cc3cc(C)on3)CCCC2)n1 -8.11%
C[C@H](NC(=O)[C@@H]1Cc2c([nH]c3ccccc23)C2c3ccccc3C(=O)N21)C(=O)NC1CC1 (stereo partly drawn) -18.8%
Cc1cccc(S(=O)(=O)N(CC(=O)N(C)Cc2ccccc2)Cc2ccccc2)c1 -0.03%
O=S(=O)(c1cc(-c2noc(C3CC3)n2)cs1)N1CCc2ccccc21 7.51%
C/C=C(\C)C(=O)C(C)C1=CC(=O)C2=C(O[C@]3(C)CC[C@@H]4O[C@H](C(C)(C)O)CC[C@@]4(C)[C@@H]3C2)C1=O (stereo partly drawn) -44.6%
Cc1cnc(C2COCCN2C(=O)c2c(C(C)C)noc2C)[nH]1 (stereo not drawn) 4.99%
O=C(NCc1ccc(Cl)cc1)C1CCN(c2nccn3nc(-c4ccccc4)cc23)CC1 -35.4%
Cc1nc(CN2CCn3c(CNC(=O)C4CC4)cnc3C2C)cs1 (stereo not drawn) -127%
Cc1ccc(C)c(N(C)C(=O)c2cccc3c2SCCC3=O)c1 -2.51%
CC(C)CCN1C[C@H]2CCN(C(=O)c3cnccn3)CC[C@H]2S1(=O)=O -4.49%
COc1ccccc1CNC(=O)c1nc(N2CCSCC2)c2cn(C)nc2n1 -2.16%
COc1ccccc1NC(=O)CSc1nc2ccccc2n1S(=O)(=O)c1ccc(Br)cc1 -6.03%
CC1(C)CCc2c(cc(OCC(=O)NCC(=O)O)c3c4c(c(=O)oc23)CCC4)O1 8.33%
COc1ccc2[nH]c3c(c2c1)CCN1C(=O)CN(CCc2ccccc2)C(=O)C31C (stereo not drawn) 4.73%
Cc1cccc(NC(=O)Cc2nc(C)c(C(=O)NC3CC3)s2)c1C -0.0337%
O=C(NCC1CC1)c1ccc2ccc(N3CCN(c4ncccn4)CC3)n2c1 -17.3%
Cc1ccccc1Nc1nccc(C2CCCN(C(=O)C3(c4ccccc4)CC3)C2)n1 (stereo not drawn) -0.199%
Cc1ccc(NS(=O)(=O)c2cc(-c3[nH]ncc3C(=O)N3CCCC3)oc2C)cc1F -40.8%
Cn1c(=O)n(C2CCN(CCc3ccccc3)CC2)c2ncncc21 2.05%
CC(C)(C)c1cc(-c2ccccc2)nc(-c2ccccc2)c1 1.78%
COc1ccc(Cn2c(=O)[nH]c3cc(C(=O)N4CCC(C(N)=O)CC4)ccc3c2=O)cc1 -1.91%
O=C(Nc1nc2ccc(S(=O)(=O)N3CCOCC3)cc2s1)c1cc2ccccc2oc1=O 0.00877%
Cc1nccn1-c1cc(N2CCCC2)nc2ccnn12 -3.6%
CN1C(=O)OC2(CCN(S(=O)(=O)c3ccccc3)CC2)c2ccccc21 4.14%
CN(C)CCNC(=O)c1ccc2c(c1)nc1n2CCN(C2CCCCC2)C1=O -3.11%
O=C(CN(Cc1ccccc1)S(=O)(=O)c1ccccc1)N1CCCCCC1 -6.83%
O=C1NC2(CCN(C(=O)Cc3ccc(F)cc3)CC2)N=C1c1ccc(Cl)cc1 -39.3%
COc1c(O)c2c3c(c1O)C(=O)[C@@]1(O)C(=C3C(C)=CC2=O)O[C@@H](C)C1(C)C -76.3%
NC(=O)c1ccccc1NC(=O)C1CN(c2nc3c(F)cccc3s2)C1 -0.695%
CC(C)n1ncc2c(C(=O)NCc3ccccc3CN(C)C)cc(C3CC3)nc21 -0.227%
CC(Nc1nnc(Cc2ccccc2)c(=O)[nH]1)c1ccccc1 (stereo not drawn) 19.7%
COc1cccc(-n2nnc(-c3nnc(-c4ccccc4)o3)c2C)c1 -29.9%
O=C(Nc1ccc(-c2nc3cnccc3o2)c(O)c1)c1ccc(-c2ccccc2)cc1 5.05%
Cc1ccc(-c2cc(=O)oc(-c3ccc(Br)cc3)n2)cc1 4.33%
Cc1nc2sccn2c1CN1C[C@@H](c2ccccn2)[C@@]2(CCCCC(=O)N2)C1 5.2%
Cn1c(=O)c2ccc(C3CCN(C(=O)CN4CCCC4)C3)nc2n(C)c1=O (stereo not drawn) -2.1%
COc1ccc(C2C3CCCCC3(O)CCN2C(=O)/C=C/c2cc(OC)c(OC)c(OC)c2)c(OC)c1 (stereo not drawn) 2.72%
Cc1nc(Nc2ccccn2)cc(C2CCCN2C(=O)c2cccnc2)n1 (stereo not drawn) -7.09%
O=C(Cc1ccccc1)N1CCN(c2cc(C(F)(F)F)nc3ccccc23)CC1 6.33%
CCN1CCN(Cc2nc3nc(C)cc(N4CCCC4)n3n2)CC1 0.109%
CC1CCc2c(sc3[nH]c(=O)c(C(=O)Nc4ccc(C(N)=O)cc4)c(O)c23)C1 (stereo not drawn) 2.02%
CCOC(=O)c1noc2nc(C)n(Cc3nc(-c4ccccc4)oc3C)c(=O)c12 1.79%
O=C1CCCC2=C1C(c1ccc(O)cc1)n1ncc(C(=O)Nc3ccccc3)c1N2 (stereo not drawn) 1.67%
O=C1CCC2C(c3ccc4c(c3)OCO4)CC1N2Cc1ccccc1 (stereo not drawn) -3.81%
COc1ccc(-c2nonc2NC(=O)Cc2ccccc2)cc1OC -0.82%
Cc1cc(C)nc(SCc2nnc(Nc3ccccc3)s2)n1 0.95%
O=C1[C@H]2Cc3c([nH]c4ccccc34)CN2C(=O)CN1CC(O)c1ccccc1 (stereo partly drawn) -145%
O=C(Nc1cccc(S(=O)(=O)N2CCCCCC2)c1)c1ccc(N2CCOCC2)c([N+](=O)[O-])c1 8.97%
O=C1CC(CNS(=O)(=O)c2cccc(Cl)c2)CN1c1ccccc1 (stereo not drawn) -3.38%
COc1ccc(C2CC(=O)n3nc(-c4cccc(C)c4)nc3S2)cc1 (stereo not drawn) 0.741%
COc1ccc(-c2nc3ccccc3c3nnc(SCC(N)=O)n23)cc1 6.48%
COC(=O)c1c(C)[nH]c(C(=O)C(C)OC(=O)c2cccc(F)c2)c1C (stereo not drawn) -2.46%
Cc1nc(C2CCCN2C(=O)c2cccc3ncccc23)ncc1C(=O)N1CCOCC1 (stereo not drawn) 1.41%
O=S(=O)(Cc1noc(-c2ccc(OC(F)(F)F)cc2)n1)c1ccc(F)cc1 -2.05%
CC(C)CN1[C@H]2CCN(C(=O)c3cccn3C)CC[C@@H]2Oc2ccccc2S1(=O)=O -3.56%
O=C(NCc1ccc2c(c1)OCO2)C1(c2ccc(Cl)cc2)CCCC1 -12.3%
CC(=O)N1CCC(NC2(Cc3cc(C(C)(C)C)on3)COC2)CC1 0.342%
COc1ccc(Cl)cc1NC(=O)C1CC(=O)NC(Nc2ccccc2)=N1 (stereo not drawn) -1.4%
COc1ccccc1CNS(=O)(=O)c1ccc2c(c1)C(=O)N(C)c1ncccc1O2 1.09%
Cc1ccc(-c2nc(Cn3nnc(C(=O)O)c3C)c(C)o2)cc1 1.5%
Cn1cncc1-c1cncc(CC2CCCN(S(C)(=O)=O)C2)n1 (stereo not drawn) 0.0473%
Cc1ccccc1CS(=O)(=O)Cc1ccc(C(=O)Nc2noc3ccccc23)o1 2.52%
Cc1cn(C)c(C2CCCN2C(=O)c2cc(C)nc3onc(C)c23)n1 (stereo not drawn) -2.53%
Cc1ccc(-c2cn3ccn(-c4ccc(C)cc4C)c(=O)c3n2)cc1 6.15%
CC(C)NC(=O)N1CC[C@H]2COC(=O)N(Cc3ccccc3)[C@@H]2C1 3.45%
COc1ccc(C(=O)NC(C(=O)OCC(=O)c2ccc(C)cc2)C(C)C)cc1OC (stereo not drawn) 3.56%
CC(=O)N1CCCn2c(nc(CNC(=O)c3cnn(C)c3)cc2=O)C1 6.8%
CNc1nc(C2CCN(C(=O)c3ccc4c(c3)OCCO4)C2)nc2c1CN(C)CC2 (stereo not drawn) -10.6%
Cc1nn(C)c(Cl)c1C1CCCN1C(=O)c1ccc(C)n(C)c1=O (stereo not drawn) 2.77%
CN(C(=O)Cn1c(=O)n(CCCC(=O)N2CCc3ccccc3C2)c(=O)c2ccccc21)C1CCCCC1 -62.2%
Cc1cc(-c2cnc(C)nc2C2CCN(C(=O)Cc3ccccc3F)CC2)on1 0.853%
COc1cc(C)c(CN2CCC3(CC2)OCCc2cnc(C)nc23)cc1C -2.12%
CCc1ccc(-n2c(=O)c3ccccc3n(CC(=O)NCCC3=CCCCC3)c2=O)cc1 8.71%
O=C(c1cc(=O)[nH]c2ccccc12)N1CCN(Cc2cn3ccccc3n2)CC1 -8.75%
Cc1cc2nc(N3CCOCC3)n(CC(=O)Nc3ccccc3F)c(=O)c2n1C -0.476%
